Measurements published in the supplement of paper PMC6555819.

What was measured:
Test in all cases: PBM binding z-score (relative to random genomic background probes); higher = stronger binding; sequences stand for … in GC…GCGATTGACAGCGTAGAATGAAGG
[1] = test system: RARb homodimer (NR concentration 270 nM)
Procedure, shortened: (§1)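 Antibodies against each partner of ligand-free nuclear receptor dimers (one per run) detected binding on custom Agilent 4×180K protein-binding microarrays after 1 h incubation. The double-stranded probes had 34-nt variable regions carrying direct-repeat seeds, single-nucleotide variants, half-site ablations and random human genomic background sequences. Binding z-scores, from regression-normalized fluorescence, use the random background probes as reference.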

[2] = test system: RARg:RXRa (NR concentration 270 nM, RXRa partner concentration 90 nM)
Procedure, shortened: as §1

[3] = test system: RARg homodimer (NR concentration 270 nM)
Procedure, shortened: as §1

[4] = test system: RXRa DBDmut IVT, anti-RXR (DBD mutation: RXRa K156A/R161A, NR concentration 90 nM)
Procedure, shortened: as §1

[5] = test system: RXRa homodimer (NR concentration 180 nM)
Procedure, shortened: as §1

[6] = test system: THRa:RXRa (NR concentration 90 nM, RXRa partner concentration 90 nM)
Procedure, shortened: as §1

[7] = test system: THRa homodimer (NR concentration 90 nM)
Procedure, shortened: as §1

[8] = test system: VDR homodimer (NR concentration 270 nM)
Procedure, shortened: as §1

Sequence	PBM binding z-score [1]	PBM binding z-score [2]	PBM binding z-score [3]	PBM binding z-score [4]	PBM binding z-score [5]	PBM binding z-score [6]	PBM binding z-score [7]	PBM binding z-score [8]
CTTGAAAGGTCGTGCTCAGGTGAGTATACCAAAC	2.75	5.02	3.64	2.21	5.06	4.21	0.803	1.03
TCTGCTAGGTCAGTTGGTAAGCTAACGAGCTGCC	1.95	2.35	3.32	0.399	0.543	1.16	-0.266	-0.694
TCTGCTAGGTCAGTTGGTCAGCTATCGAGCTGCC	2.69	2.62	3.33	0.537	0.914	1.2	0.162	-0.608
GCTCGGAGGACGAGGTCAGAGCTTTGTCCGTAGA	2.89	3.06	2.84	0.606	3.19	3.09	1.51	1.26
CGAACAAGGTCAAGGACAGTGAATCTCCGCACGC	4.07	6.08	6.35	3.61	6.26	4.03	2.93	2.3
GCAGACAGATGAAACGCAGGTAACTCAGGGTGGC	-0.914	-0.366	-0.316	-0.516	-0.162	0.473	-1.03	-0.594
GATACAGGGTCAGCTAGAAGCCAGAGTATGGAAA	2.56	4.59	4.35	1.28	4.19	2.53	0.406	0.338
GCAGACAGGTGCAACGCAGGTAACTCAGGGTGGC	-0.431	-0.314	-0.365	0.123	0.00957	2.13	-0.805	-0.15
ATCGAAAGGTCGAGCTGAGTATAGAGAAAGGGAA	1.8	4.17	3.96	0.849	4.35	1.96	-0.857	0.148
TCGAGTAGGGTACCAATGGGGCATTCAGCTTTCT	0.23	-0.106	-0.439	-0.161	0.0647	-0.59	-0.915	-0.697
TCATATGGGTAAAAGGTGAAAGTCGGTGTGGTAA	1.98	1.7	0.446	1.05	2.64	1.46	0.164	-0.0613
ATCTCTAGGTAAGACTCAGCTCAGTGAAGAACGC	0.128	-0.176	0.0732	0.0476	-0.204	0.124	0.524	0.3
ACAGACAGGTGATGAAGCTAACTCAGGCTATCAT	-0.226	0.175	0.281	-0.327	0.256	0.425	-0.032	-0.132
AATACAGGGTCAACGTAGGCCAGAGTACGCACAG	3.8	6.08	5.84	3.18	6.81	4.35	1.24	3.28
TCATATAGGTAAAAGGAGAAAGTCGGTGTGGTAA	-0.155	0.181	0.123	1.49	0.649	-0.0526	-0.722	0.471
CCTCCAAGGTCAATGCTAGGTCAGTGAAAGCATT	5.1	7.37	6.33	3.35	4.78	4.47	2.91	2.71
CCTAATGGGCCAAAAAGGTCATTGATGCCGATAA	4.33	4.34	4.05	1.29	4.45	3.03	0.29	2.59
TAGCCTATGTCAGATCGGGCCAGTATACGCTATA	-0.337	-0.0162	-0.00722	-0.495	-0.0681	1.45	-0.592	-0.48
CCGACTGGGGCAGATAGGTTACCATACCATCCGG	0.817	0.424	0.518	-0.658	0.262	-0.181	-0.391	-0.573
CCGACTGGGCCAAAAAGGTCATTGATGCCGATAA	4.22	4.39	3.5	0.66	4.52	3.14	0.199	2.14
AGTCAAAGTTCACTAGGTCACGTAAGATTCAGCT	5.29	6.62	7.17	4.43	5.44	3.72	2.54	4.43
ATCGAAAGGTCGACGAGGTGAGTACACACCGTTT	3.26	4.26	4.18	1.34	4.5	3.7	1.06	2.27
GCAGACAGGTGAAACGCAGGTAACACAGGGTGGC	0.0703	1.1	0.467	-0.772	0.886	1.26	-0.435	-0.401
TGAATGAGGTTATAAGATCGGGGAACGTTGCAAA	0.0926	1.17	0.891	0.942	1.77	1.76	0.158	0.395
GGAAAGAGGGCAAGTTGATAGCAGAGTTTGATGG	2.23	2.23	3	1.94	1.43	1.02	0.275	1.93
AATACAGGGTCACTAGGCCAGATTAGGTACGAAT	3.44	5.37	4.96	3.03	5.9	3.57	1.46	2.83
TCTGCTAGGTCAGCGATGGTCAGCTAATCTGCTA	2.71	2.89	3.88	0.156	1.25	2.4	-0.062	-0.739
ATCTCTAGGTAAGACTCAATTCAGTGAAGAACGC	0.0312	0.0724	0.455	0.244	0.0675	0.381	0.522	0.603
